Of roughly 8,800 targets only a part is listed; those with a hit were picked by preference. About 0.5% of all pairs of compound and target were hits. Unmarked numbers belong to inactive results.
Tests used:
Experiment in all cases: log2 fold change, soluble protein after heating vs DMSO (PISA); higher = thermal stabilisation; K562 lysate, 10 uM; active = over 0.2 and 3.5 SD of the protein, either way, in both replicates (recomputed)
ibrutinib = compound: C=CC(=O)N1CCC[C@@H](n2nc(-c3ccc(Oc4ccccc4)cc3)c3c(N)ncnc32)C1 [ibrutinib]
How it was run: (§1)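 To prepare the extract, K562 pellets were dounce-homogenised in PBS pH 7.4 with 1 mM MgCl2, giving crude material at 1 mg/mL protein. This was treated with 10 μM compound for 30 min, then heated in aliquots for 3 min over 48°C-58°C before pooling and addition of NP-40 to 0.5% at 4°C. Centrifugation at 21,000xg for 90 min left soluble protein in the supernatant, which TMTpro 16plex LC-MS/MS quantified with equalised channel sums. Results are log-two fold changes in thermal stability compared with solvent controls, from duplicates.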

[1] = compound: CC(=O)c1cnc2ccc(-c3cc(Cl)c(O)c(Cl)c3)nc2c1N[C@H]1CC[C@H](CN(C)C)CC1
How it was run: as §1

ralimetinib = compound: CC(C)(C)Cn1c(N)nc2ccc(-c3[nH]c(C(C)(C)C)nc3-c3ccc(F)cc3)nc21 [ralimetinib]
How it was run: as §1

[2] = compound: CC(C)(O)CC(=O)NCCn1ccc2ncnc(Nc3ccc(Oc4cccc(C(F)(F)F)c4)c(Cl)c3)c21
How it was run: as §1

[3] = compound: CC(C)C1=C2N=C(C=C(N2N=C1)NCC3=CC=CC=C3)NCCCCCCN
How it was run: as §1

[4] = compound: CC1=C(C(CC(=O)N1)C2=CC=C(C=C2)C(F)(F)F)C(=O)NC3=C(C=C4C(=C3)C=NN4)F
How it was run: as §1

[5] = compound: CC1=C(C2=C(C=C1)C(=O)C3=CC=CC=C3N2CCCN)C
How it was run: as §1

[6] = compound: CC1=C(C=C(C=C1)NC(=O)C2=CC(=CC=C2)C(C)(C)C#N)NC3=CC4=C(C=C3)N=CN(C4=O)C
How it was run: as §1

[7] = compound: CC1=C(C=C(C=C1)NC(=O)C2=CC(=CC=C2)N(C)C)NC(=O)C3=CC=C(C=C3)O
How it was run: as §1

[8] = compound: CC1=CC=C(C=C1)SC2=C3C=C(SC3=CN=C2)C(=O)N
How it was run: as §1

Sequence of UniProt P35236 (P35236 whole entry, looked up): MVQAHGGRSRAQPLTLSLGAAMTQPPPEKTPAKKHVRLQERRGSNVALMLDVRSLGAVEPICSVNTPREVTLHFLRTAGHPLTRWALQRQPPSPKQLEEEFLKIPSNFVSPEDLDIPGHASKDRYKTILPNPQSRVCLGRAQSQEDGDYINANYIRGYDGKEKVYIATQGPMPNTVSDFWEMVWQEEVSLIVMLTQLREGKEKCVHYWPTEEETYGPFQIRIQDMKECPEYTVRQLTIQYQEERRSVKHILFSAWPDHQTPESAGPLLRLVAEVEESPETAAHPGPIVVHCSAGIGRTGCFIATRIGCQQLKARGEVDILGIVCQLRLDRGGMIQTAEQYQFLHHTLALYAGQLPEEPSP
Sequence of UniProt Q8WUM4 (Q8WUM4 whole entry, looked up): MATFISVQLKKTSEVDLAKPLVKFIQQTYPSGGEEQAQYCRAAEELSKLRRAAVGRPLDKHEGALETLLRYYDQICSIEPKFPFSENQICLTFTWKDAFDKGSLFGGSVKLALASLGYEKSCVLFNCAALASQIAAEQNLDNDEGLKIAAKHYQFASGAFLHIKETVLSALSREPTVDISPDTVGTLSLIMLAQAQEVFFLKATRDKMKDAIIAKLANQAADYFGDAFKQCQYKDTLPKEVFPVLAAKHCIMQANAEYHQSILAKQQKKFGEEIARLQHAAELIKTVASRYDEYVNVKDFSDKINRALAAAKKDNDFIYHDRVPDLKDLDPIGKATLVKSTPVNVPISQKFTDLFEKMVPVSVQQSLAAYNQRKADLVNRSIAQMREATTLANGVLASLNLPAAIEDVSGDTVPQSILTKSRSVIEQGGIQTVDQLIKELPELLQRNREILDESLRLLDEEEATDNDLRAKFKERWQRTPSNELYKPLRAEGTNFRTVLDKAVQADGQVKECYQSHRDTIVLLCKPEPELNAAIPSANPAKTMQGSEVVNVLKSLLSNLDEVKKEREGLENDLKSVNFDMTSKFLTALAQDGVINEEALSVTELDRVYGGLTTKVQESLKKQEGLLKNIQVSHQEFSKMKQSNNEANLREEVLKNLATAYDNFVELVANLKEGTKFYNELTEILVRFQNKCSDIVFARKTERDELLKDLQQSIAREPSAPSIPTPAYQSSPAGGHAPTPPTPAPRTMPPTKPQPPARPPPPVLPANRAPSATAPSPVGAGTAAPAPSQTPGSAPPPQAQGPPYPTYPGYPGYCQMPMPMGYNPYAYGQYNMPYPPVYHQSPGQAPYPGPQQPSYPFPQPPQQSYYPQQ
Sequence of UniProt Q9Y570 (Q9Y570 whole entry, looked up): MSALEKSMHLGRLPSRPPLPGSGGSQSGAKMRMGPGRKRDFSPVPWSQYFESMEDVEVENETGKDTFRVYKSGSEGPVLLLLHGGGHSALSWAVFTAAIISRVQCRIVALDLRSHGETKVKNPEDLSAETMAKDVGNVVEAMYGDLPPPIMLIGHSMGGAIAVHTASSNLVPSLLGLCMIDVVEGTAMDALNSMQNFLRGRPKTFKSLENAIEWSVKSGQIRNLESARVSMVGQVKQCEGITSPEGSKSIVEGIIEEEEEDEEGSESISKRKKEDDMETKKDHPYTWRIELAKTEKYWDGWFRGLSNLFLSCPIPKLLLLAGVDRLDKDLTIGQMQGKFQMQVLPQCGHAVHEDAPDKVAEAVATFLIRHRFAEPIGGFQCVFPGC
Sequence of UniProt Q15269 (Q15269 whole entry, looked up): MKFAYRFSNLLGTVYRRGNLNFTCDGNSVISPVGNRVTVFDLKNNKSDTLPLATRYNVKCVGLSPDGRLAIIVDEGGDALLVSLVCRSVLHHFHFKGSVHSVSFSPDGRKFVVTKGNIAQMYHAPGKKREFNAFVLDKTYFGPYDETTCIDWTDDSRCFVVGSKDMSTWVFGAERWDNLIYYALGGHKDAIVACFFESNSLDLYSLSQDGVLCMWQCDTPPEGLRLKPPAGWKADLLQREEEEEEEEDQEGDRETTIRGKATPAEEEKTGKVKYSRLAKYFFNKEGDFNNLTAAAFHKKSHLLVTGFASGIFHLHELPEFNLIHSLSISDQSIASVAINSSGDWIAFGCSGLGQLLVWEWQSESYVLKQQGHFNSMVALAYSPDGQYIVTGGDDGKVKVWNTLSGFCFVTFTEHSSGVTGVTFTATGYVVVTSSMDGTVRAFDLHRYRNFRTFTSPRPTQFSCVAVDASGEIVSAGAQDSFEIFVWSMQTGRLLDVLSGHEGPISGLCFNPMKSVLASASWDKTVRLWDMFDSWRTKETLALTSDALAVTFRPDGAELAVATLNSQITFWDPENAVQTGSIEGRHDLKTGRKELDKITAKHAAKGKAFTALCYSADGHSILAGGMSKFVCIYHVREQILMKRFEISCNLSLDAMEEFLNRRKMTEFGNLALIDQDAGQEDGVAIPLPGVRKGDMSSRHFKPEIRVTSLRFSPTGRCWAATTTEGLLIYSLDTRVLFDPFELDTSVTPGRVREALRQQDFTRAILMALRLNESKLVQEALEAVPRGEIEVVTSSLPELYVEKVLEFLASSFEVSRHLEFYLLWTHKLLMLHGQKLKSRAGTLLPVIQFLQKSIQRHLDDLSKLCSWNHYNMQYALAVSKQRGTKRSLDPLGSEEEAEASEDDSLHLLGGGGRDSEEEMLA
Sequence of UniProt Q8NEB9 (Q8NEB9 whole entry, looked up): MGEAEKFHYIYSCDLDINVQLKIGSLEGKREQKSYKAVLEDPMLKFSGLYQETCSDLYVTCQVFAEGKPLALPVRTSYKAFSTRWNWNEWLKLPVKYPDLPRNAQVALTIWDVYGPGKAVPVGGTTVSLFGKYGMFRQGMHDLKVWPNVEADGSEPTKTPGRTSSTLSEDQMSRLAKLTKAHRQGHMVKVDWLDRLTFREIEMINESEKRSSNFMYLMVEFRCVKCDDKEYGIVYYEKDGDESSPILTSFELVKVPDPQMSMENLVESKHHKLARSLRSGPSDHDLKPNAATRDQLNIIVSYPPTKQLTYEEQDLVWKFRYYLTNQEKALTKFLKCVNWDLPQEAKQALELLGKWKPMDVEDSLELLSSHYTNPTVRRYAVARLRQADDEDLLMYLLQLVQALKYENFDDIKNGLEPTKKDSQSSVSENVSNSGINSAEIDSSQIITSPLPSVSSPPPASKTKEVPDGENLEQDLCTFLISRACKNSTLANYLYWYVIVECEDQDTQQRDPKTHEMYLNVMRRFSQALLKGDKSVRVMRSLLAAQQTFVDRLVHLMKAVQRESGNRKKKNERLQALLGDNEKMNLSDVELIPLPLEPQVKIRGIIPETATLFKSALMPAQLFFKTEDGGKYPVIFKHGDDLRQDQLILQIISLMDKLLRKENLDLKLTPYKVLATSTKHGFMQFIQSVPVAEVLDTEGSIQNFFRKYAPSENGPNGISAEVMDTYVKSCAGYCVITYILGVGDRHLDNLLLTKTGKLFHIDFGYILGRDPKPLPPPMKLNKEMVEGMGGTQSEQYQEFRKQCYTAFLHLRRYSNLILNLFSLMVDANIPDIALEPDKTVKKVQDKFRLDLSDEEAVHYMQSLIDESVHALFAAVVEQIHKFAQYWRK
Sequence of UniProt P49643 (P49643 whole entry, looked up): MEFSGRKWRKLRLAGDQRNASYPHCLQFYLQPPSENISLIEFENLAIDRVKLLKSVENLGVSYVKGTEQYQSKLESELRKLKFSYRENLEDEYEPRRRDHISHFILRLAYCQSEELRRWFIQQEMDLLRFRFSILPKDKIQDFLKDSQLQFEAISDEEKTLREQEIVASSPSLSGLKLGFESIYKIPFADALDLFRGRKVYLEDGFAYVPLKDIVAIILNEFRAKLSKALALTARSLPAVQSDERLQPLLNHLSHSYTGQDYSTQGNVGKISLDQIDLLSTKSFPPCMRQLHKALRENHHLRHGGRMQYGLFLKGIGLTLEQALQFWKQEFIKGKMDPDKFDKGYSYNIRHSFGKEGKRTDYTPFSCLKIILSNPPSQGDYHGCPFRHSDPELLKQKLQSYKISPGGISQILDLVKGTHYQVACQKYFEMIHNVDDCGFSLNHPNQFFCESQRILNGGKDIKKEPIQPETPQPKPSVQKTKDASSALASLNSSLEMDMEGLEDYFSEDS
Sequence of UniProt P49642 (P49642 whole entry, looked up): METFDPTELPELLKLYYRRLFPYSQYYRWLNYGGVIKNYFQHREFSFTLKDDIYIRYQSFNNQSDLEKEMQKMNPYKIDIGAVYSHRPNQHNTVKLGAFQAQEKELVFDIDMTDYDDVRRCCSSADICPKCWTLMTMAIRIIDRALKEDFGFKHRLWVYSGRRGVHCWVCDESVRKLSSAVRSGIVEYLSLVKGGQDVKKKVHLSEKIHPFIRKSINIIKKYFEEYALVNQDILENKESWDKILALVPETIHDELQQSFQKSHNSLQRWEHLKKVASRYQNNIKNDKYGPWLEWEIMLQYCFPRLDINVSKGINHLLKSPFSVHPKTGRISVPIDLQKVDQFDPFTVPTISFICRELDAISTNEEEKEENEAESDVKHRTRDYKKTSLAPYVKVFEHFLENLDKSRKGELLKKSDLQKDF
Sequence of UniProt P67775 (P67775 whole entry, looked up): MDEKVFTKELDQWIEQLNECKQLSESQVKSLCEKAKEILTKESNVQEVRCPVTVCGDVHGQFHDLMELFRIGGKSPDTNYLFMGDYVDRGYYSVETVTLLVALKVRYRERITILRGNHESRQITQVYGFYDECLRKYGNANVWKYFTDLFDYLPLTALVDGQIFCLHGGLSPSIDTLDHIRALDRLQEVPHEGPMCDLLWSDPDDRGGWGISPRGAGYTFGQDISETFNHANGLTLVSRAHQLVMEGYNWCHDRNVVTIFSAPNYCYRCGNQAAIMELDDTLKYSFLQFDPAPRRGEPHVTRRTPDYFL
Sequence of UniProt Q96S99 (Q96S99 whole entry, looked up): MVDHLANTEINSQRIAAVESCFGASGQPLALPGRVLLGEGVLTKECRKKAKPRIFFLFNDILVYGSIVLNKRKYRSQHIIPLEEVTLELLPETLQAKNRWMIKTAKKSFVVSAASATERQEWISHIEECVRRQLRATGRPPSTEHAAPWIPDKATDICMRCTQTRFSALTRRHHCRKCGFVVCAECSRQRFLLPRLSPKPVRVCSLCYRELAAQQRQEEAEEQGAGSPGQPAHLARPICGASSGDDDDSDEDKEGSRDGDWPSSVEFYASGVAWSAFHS

| Target | log2 fold change (ibrutinib) | log2 fold change [1] | log2 fold change (ralimetinib) | log2 fold change [2] | log2 fold change [3] | log2 fold change [4] | log2 fold change [5] | log2 fold change [6] | log2 fold change [7] | log2 fold change [8] |
| --- | --- | --- | --- | --- | --- | --- | --- | --- | --- | --- |
| PIK3C3 (UniProt Q8NEB9) | -0.056 | -0.021 | -0.023 | -0.096 | 0.015 | -0.032 | -0.015 | -0.002 | -0.011 | -0.056 |
| PPME1 isoform 4 (UniProt Q9Y570) | 0.042 | 0.009 | 0.008 | 0.018 | -0.001 | -0.021 | -0.004 | -0.011 | -0.023 | 0.012 |
| PDAP1 (UniProt Q13442) | -0.042 | -0.012 | -0.002 | -0.065 | 0.011 | -0.046 | 0.043 | -0.015 | -0.02 | -0.008 |
| QKI (UniProt Q96PU8) | -0.022 | -0.012 | -0.023 | -0.027 | 0.029 | 0.065 | 0.069 | -0.094 | 0.009 | -0.023 |
| PTPN2 (UniProt P17706) | 0.016 | -0.014 | 0.014 | -0.001 | -0.029 | -0.035 | 0.045 | -0.005 | 0.017 | 0.007 |
| PRIM1 (UniProt P49642) | -0.016 | 0.014 | 0.056 | 0.056 | 0.016 | 0.027 | -0.019 | 0.015 | 0.011 | 0.02 |
| PHKB isoform 3 (UniProt Q93100) | -0.004 | 0.071 | 0.008 | -0.052 | -0.003 | 0.008 | -0.069 | -0.019 | 0.022 | -0.049 |
| POGK (UniProt Q9P215) | 0.051 | -0.012 | 0.04 | -0.026 | -0.012 | 0.018 | 0.04 | 0.01 | -0.047 | 0.027 |
| PGPEP1 (UniProt Q9NXJ5) | -0.051 | 0.02 | -0.013 | 0.013 | 0.043 | -0.078 | 0.015 | 0.123 | -0.034 | -0.053 |
| PIP4K2B (UniProt P78356) | -0.002 | 0.043 | 0.016 | 0.023 | -0.032 | -0.043 | -0.022 | 0.087 | -0.044 | -0.031 |
| PIK3CB (UniProt P42338) | -0.009 | 0.388 | -0.011 | -0.005 | -0.076 | -0.003 | 0.035 | -0.012 | 0.056 | 0.018 |
| PDCD6IP (UniProt Q8WUM4) | -0.056 | 0.042 | -0.066 | -0.004 | 0.078 | 0.009 | 0.004 | -0.037 | 0.02 | -0.03 |
| PPCDC (UniProt Q96CD2) | 0.016 | 0.023 | 0.067 | -0.157 | 0.064 | -0.023 | -0.033 | 0.019 | -0.041 | 0.003 |
| PTPN7 isoform 3 (UniProt P35236) | 0.018 | 0.027 | 0.066 | -0.021 | -0.044 | -0.023 | -0.053 | -0.07 | 0.005 | 0.032 |
| PWP2 (UniProt Q15269) | 0.003 | -0.021 | 0.048 | 0.027 | 0.009 | 0.037 | -0.014 | -0.035 | 0.018 | 0.015 |
| PRKAR2B (UniProt P31323) | -0.017 | 0.008 | 0.007 | -0.01 | 0.022 | 0.015 | -0.004 | 0.027 | 0.031 | 0.03 |
| PTPN23 (UniProt Q9H3S7) | 0.024 | 0.007 | 0.029 | 0.007 | -0.019 | -0.014 | 0.01 | -0.015 | 0.009 | 0.012 |
| PPP4R2 (UniProt Q9NY27) | -0.012 | -0.007 | -0.015 | -0.058 | 0.003 | 0 | 0 | -0.007 | 0.003 | -0.019 |
| PDCD6IP isoform 2 (UniProt Q8WUM4) | -0.035 | 0.009 | 0.003 | 0.025 | 0.013 | -0.006 | 0.046 | -0.013 | 0.029 | 0.016 |
| PLA2G4B isoform 6 (UniProt P0C869) | -0.029 | -0.046 | -0.17 | -0.15 | 0 | -0.047 | -0.149 | 0.34 | -0.005 | -0.052 |
| PPP2CA (UniProt P67775) | 0.042 | 0.009 | 0.007 | 0.083 | -0.012 | -0.017 | -0.034 | -0.047 | -0.003 | 0.036 |
| PRIM2 (UniProt P49643) | 0.067 | -0.05 | 0.041 | -0.025 | -0.001 | 0.015 | -0.043 | 0.028 | 0.054 | 0.009 |
| PCBP2 isoform 3 (UniProt Q15366) | -0.007 | 0.025 | 0.021 | 0.022 | -0.019 | -0.034 | 0.06 | -0.017 | -0.016 | -0.017 |
| PWP1 (UniProt Q13610) | 0.022 | -0.017 | 0.012 | -0.011 | -0.02 | -0.053 | -0.025 | -0.009 | 0.032 | -0.001 |
| PCBP2 (UniProt H3BRU6) | 0.046 | 0.016 | 0.031 | -0.018 | -0.036 | -0.055 | 0.001 | 0.141 | 0.039 | -0.031 |
| PRKACA (UniProt P17612) | 0.021 | 0.767 (active) | 0.029 | -0.106 | -0.045 | 0.059 | -0.046 | -0.118 | -0.008 | -0.057 |
| PLEKHO2 (UniProt Q8TD55) | 0.358 | -0.102 | -0.11 | 0.108 | 0.006 | 0.01 | 0.069 | 0.048 | 0.252 | -0.129 |
| PHOSPHO2 (UniProt Q8TCD6) | -0.01 | 0.039 | 0.003 | 0.035 | 0.012 | -0.017 | 0.018 | 0.006 | 0.048 | 0.056 |
| PLEKHF1 (UniProt Q96S99) | -0.004 | 0.015 | 0.053 | -0.042 | 0.002 | -0.069 | -0.025 | -0.002 | -0.017 | 0.015 |
| PFN1 (UniProt P07737) | -0.018 | -0.007 | 0.009 | 0.013 | -0.022 | -0.017 | 0.009 | 0.007 | 0 | 0.002 |
